Here are results for 30 compounds from PubChem BioAssay (NCATS).

Where “and” joins values, the source holds several entries; their conditions need not be identical. Equal values may be shown once. Results filed as inconclusive are left out. Calls of active or inactive are those of the source. Unless noted, calls come from the whole dose curve. Some results are limits rather than exact numbers.

The target of one experiment is Cytochrome P450 1A2 (Homo sapiens) (UniProt P05177). Description: p450-cyp1a2 (AID 410).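 For activity change, negative = inhibition: -100% = full effect of reference inhibitor.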 Note: potency is the fitted concentration of half-maximal effect. Conditions: recombinant CYP1A2, luciferin-ME demethylation, luminescence; series mostly up to 25.6 µM; activity change, negative = inhibition: at the top concentration. A digest of the protocol: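 Human CYP1A2 (20nM) demethylated Luciferin-ME at its Km (100uM) in 100mM KPO4. After 10 min compound preincubation, NADPH regeneration ran the reaction 60 min at room temperature. Luciferin was read by luminescence, normalized to 57 uM furafylline.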
Chain of Cytochrome P450 1A2 (Homo sapiens) (P05177 whole entry, looked up): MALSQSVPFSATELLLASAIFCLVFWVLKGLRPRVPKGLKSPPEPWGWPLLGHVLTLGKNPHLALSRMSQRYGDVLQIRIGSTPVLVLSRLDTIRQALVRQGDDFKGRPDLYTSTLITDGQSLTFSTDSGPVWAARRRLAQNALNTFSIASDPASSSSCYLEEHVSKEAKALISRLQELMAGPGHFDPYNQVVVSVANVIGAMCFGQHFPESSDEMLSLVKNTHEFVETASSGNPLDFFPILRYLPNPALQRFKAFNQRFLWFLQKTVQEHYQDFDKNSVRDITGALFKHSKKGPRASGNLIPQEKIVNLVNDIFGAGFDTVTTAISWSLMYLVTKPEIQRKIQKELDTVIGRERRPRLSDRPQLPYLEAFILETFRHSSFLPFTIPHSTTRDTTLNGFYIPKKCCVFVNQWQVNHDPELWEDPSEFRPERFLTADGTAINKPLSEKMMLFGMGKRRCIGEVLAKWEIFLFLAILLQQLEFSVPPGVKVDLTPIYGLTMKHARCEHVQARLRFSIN
As to `CCCCNc1ccc(C(=O)OCCOCCOCCOCCOCCOCCOCCOCCOCCOC)cc1`, the “activity change, negative = inhibition” value was 3.1% (inactive).
Still for that read-out and setting: the same measure for `O=C(CCCN1CC=C(n2c(=O)[nH]c3ccccc32)CC1)c1ccc(F)cc1`: -11% (inactive).
Take `COc1cc(N)c(Cl)cc1C(=O)NC1CCN(Cc2ccccc2)CC1`: the Potency is 12.6 µM (active).
On to `CCCN(CCC)S(=O)(=O)c1ccc(C(=O)O)cc1`, for which the “activity change, negative = inhibition” value is 0.8% (inactive).
Still for that read-out and setting: the same measure for `NS(=O)(=O)c1cc(C(=O)O)cc(N2CCCC2)c1Oc1ccccc1`: -3.4% (inactive); for `CCCc1ncc(C[n+]2ccccc2C)c(N)n1`: -1.5% (inactive); for `Nc1ccc(C(=O)NCC(=O)O)cc1`: -6.2% (inactive).
For `COc1ccc(C(=O)c2ccccc2)c(O)c1`, the Potency is 1.58 µM (active).
The same measure, in the same setting: the same measure for `Nc1ccc(S(=O)(=O)Nc2cnc3ccccc3n2)cc1`: “inactive”; for `CCc1cc(Cl)c(OC)c(C(=O)NC[C@@H]2CCCN2CC)c1O`: 3.98 µM (active).
Take `COc1cc(C(=O)NCc2ccc(OCCN(C)C)cc2)cc(OC)c1OC`: the “activity change, negative = inhibition” value is 0.5% (inactive).
As to `O=C1C(CCS(=O)c2ccccc2)C(=O)N(c2ccccc2)N1c1ccccc1` (configuration not stated), the “activity change, negative = inhibition” value was -14.7% (inactive).
The same measure, in the same setting: the result for `NS(=O)(=O)Cc1noc2ccccc12` reads -5.7% [at 57 µM] (inactive); that for `C[N+]1(C)CCC(=C(c2ccccc2)c2ccccc2)CC1`, -2.2% (inactive); that for `O=C1C(O)=C(O)C(=O)C(O)=C1O`, -3.3% (inactive).
With `CCN(CC)CCNc1ccc(CO)c2sc3ccccc3c(=O)c12`, the Potency is 0.126 µM (active).
Still for that read-out and setting: the result for `CN(C)CCC[C@@]1(c2ccc(F)cc2)OCc2cc(C#N)ccc21` reads “inactive”; that for `Cc1c(-c2ccccc2)oc2c(C(=O)OCCN3CCCCC3)cccc2c1=O`, 6.31 µM (active).
`COc1ccc(C(Cl)=C(c2ccc(OC)cc2)c2ccc(OC)cc2)cc1`: the “activity change, negative = inhibition” value is -17.5% (inactive).
`Cc1cc(-c2ccccc2)nnc1NCCN1CCOCC1`: the Potency is 10 µM (active).
On the same count and under the same terms, the same measure for `CC(C)(C)NC[C@H](O)COc1cccc2c1CCCC2=O`: “inactive”.
Consider `N=C(N)N1CCc2ccccc2C1`, for which the “activity change, negative = inhibition” value is -6.5% (inactive).
Regarding `CCOC(=O)c1ccc(N)cc1`, the Potency was 2 µM (active).
The same measure, in the same setting: the result for `CCN(CC)CCNC(=O)c1cc(Br)c(N)cc1OC` reads 10 µM (active); that for `CN1CCC[C@@H]1CCO[C@](C)(c1ccccc1)c1ccc(Cl)cc1`, “inactive”; that for `NC(N)=NCc1cccc(I)c1`, 12.6 µM (active).

System in the next experiment: not listed separately
As to the kind of experiment: Cell Viability - BJ (AID 421).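 Note: potency is the fitted concentration of half-maximal effect; cells exposed to compound for 40 hours at 37 °C before readout.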 The conditions noted are these: BJ fibroblast viability, qHTS. Summed up:
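Cytotoxicity as drop in intracellular ATP (CellTiter-Glo, 20 min RT) after 40 hr compound exposure of BJ fibroblasts at 37 °C. Titrations scaled between DMSO and 100 uM tamoxifen, Hill-fitted for AC50.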
On to `CCCN(CCC)S(=O)(=O)c1ccc(C(=O)O)cc1`, for which the Potency is > 92 µM (inactive).
The same measure, in the same setting: the result for `CCOc1ccc(NC(C)=O)cc1` reads > 92 µM (inactive).
The same measure, in the same setting: the same measure for `COc1ccc(C(=O)c2ccccc2)c(O)c1`: > 92 µM (inactive); for `COc1ccc(C(Cl)=C(c2ccc(OC)cc2)c2ccc(OC)cc2)cc1`: > 92 µM (inactive).

System in another experiment: not listed separately
Description: Cell Viability - Jurkat (AID 426;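 active = dose-dependent loss of cell ATP signal giving a full or clear fitted curve, ranked by lower potency value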; note: potency is the fitted concentration of half-maximal effect). Conditions: qHTS. Summed up:
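Jurkat (clone E6-1, human T-cell leukemia) cells, 5000/well in complete medium, were exposed to compound for 40 hr at 37 °C. Viability was read as intracellular ATP by CellTiter-Glo luminescence; AC50 came from Hill fits of concentration-response data.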
For `CCCN(CCC)S(=O)(=O)c1ccc(C(=O)O)cc1`, the Potency was > 92 µM (inactive).
On the same count and under the same terms, the result for `CCOc1ccc(NC(C)=O)cc1` reads > 92 µM (inactive); that for `COc1ccc(C(=O)c2ccccc2)c(O)c1`, > 92 µM (inactive).

System in another experiment: not listed separately
Description: Cell Viability - Hek293 (AID 427;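 active = compounds whose dose-response curve shows a full or clear partial loss of cell viability, called from curve shape rather than a numeric limit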;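 note: potency is the fitted concentration of half-maximal effect; cells exposed to compound for 40 hours at 37 °C before reading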). The conditions noted are these: qHTS. A digest of the protocol:
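Luminescent ATP content (CellTiter-Glo, 20 min at room temperature) was measured after a 40 hr, 37 °C compound exposure of HEK293 cells. AC50 values came from Hill-equation fits of qHTS concentration-response data normalized to DMSO and 100 uM tamoxifen.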
For `CCCN(CCC)S(=O)(=O)c1ccc(C(=O)O)cc1`, the Potency was > 92 µM (inactive).
On the same count and under the same terms, the same measure for `CCOc1ccc(NC(C)=O)cc1`: > 92 µM (inactive); for `COc1ccc(C(=O)c2ccccc2)c(O)c1`: > 92 µM (inactive); for `COc1ccc(C(Cl)=C(c2ccc(OC)cc2)c2ccc(OC)cc2)cc1`: > 92 µM (inactive).

System in a further experiment: not listed separately
Description: Cell Viability - HepG2 (AID 433).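 Note: potency is the fitted concentration of half-maximal effect; potency for ATP loss meaning cytotoxicity.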 Conditions: qHTS. Summed up: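 Cytotoxicity is scored as loss of intracellular ATP in HepG2 cells exposed to compounds for 40 h. Concentration-response curves, normalized to DMSO and 100 uM tamoxifen, give AC50 values.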
As to `CCCN(CCC)S(=O)(=O)c1ccc(C(=O)O)cc1`, the Potency is > 92 µM (inactive).
Still for that read-out and setting: the same measure for `CCOc1ccc(NC(C)=O)cc1`: > 92 µM (inactive); for `COc1ccc(C(=O)c2ccccc2)c(O)c1`: > 92 µM (inactive).
On the same count and under the same terms, the result for `COc1ccc(C(Cl)=C(c2ccc(OC)cc2)c2ccc(OC)cc2)cc1` reads > 92 µM (inactive).

System in a further experiment: not listed separately
As to the kind of experiment: Cell Viability - MRC5 (AID 434).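 Note: potency is the fitted concentration of half-maximal effect; potency reflects cytotoxicity seen as loss of intracellular ATP.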 Conditions: MRC5 lung fibroblast viability, qHTS. Summed up: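 MRC5 normal human lung fibroblasts (1500/well) were treated with compounds for 40 hr at 37 °C in complete medium, and viable cells were measured as intracellular ATP by CellTiter-Glo luminescence. AC50 came from Hill fits, normalized to DMSO and 100 uM tamoxifen.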
Regarding `CCCN(CCC)S(=O)(=O)c1ccc(C(=O)O)cc1`, the Potency is > 92 µM (inactive).
Still for that read-out and setting: the same measure for `CCOc1ccc(NC(C)=O)cc1`: > 92 µM (inactive); for `COc1ccc(C(=O)c2ccccc2)c(O)c1`: > 92 µM (inactive); for `COc1ccc(C(Cl)=C(c2ccc(OC)cc2)c2ccc(OC)cc2)cc1`: > 92 µM (inactive).

System in a further experiment: not listed separately
As to the kind of experiment: Cell Viability - SK-N-SH (AID 435).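 Note: potency is the fitted concentration of half-maximal effect; compound exposure lasted 40 h at 37 °C.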 Conditions: SK-N-SH neuroblastoma cell viability qHTS. A digest of the protocol: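 Cells seeded at 1500 per well and incubated 5 hr at 37 °C. Compound added, then 40 hr at 37 °C. CellTiter-Glo added, 20 min at room temperature, luminescence read.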
Consider `CCCN(CCC)S(=O)(=O)c1ccc(C(=O)O)cc1`, for which the Potency was > 92 µM (inactive).
On the same count and under the same terms, the same measure for `CCOc1ccc(NC(C)=O)cc1`: > 92 µM (inactive); for `COc1ccc(C(=O)c2ccccc2)c(O)c1`: > 92 µM (inactive).
On the same count and under the same terms, the result for `COc1ccc(C(Cl)=C(c2ccc(OC)cc2)c2ccc(OC)cc2)cc1` reads > 92 µM (inactive).

System in the next experiment: not listed separately
As to the kind of experiment: NFAT Signaling Pathway (AID 444; active = well fitted curve in either direction with a large enough effect, not every such curve was filed as active;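 note: carbachol stimulus at about its EC50 of 1 µM final; % is set by controls: 0 for no effect and ±100 for the full control effect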). The conditions noted are these: Jurkat NFAT-bla M1, carbachol, beta-lactamase ratio, 5 h; at 17.2 µM (top of the series) unless noted. A digest of the protocol: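 Jurkat cells carrying an NFAT-driven β-lactamase reporter and co-transfected muscarinic M1 receptor were treated with compound plus carbachol (1 uM final, an EC50 level) for 5 h at 37 °C. CCF4 loading followed for 1 h at RT; 460/530 nm ratio gave %activity.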
With `CCCCNc1ccc(C(=O)OCCOCCOCCOCCOCCOCCOCCOCCOCCOC)cc1`, the activity change, negative = inhibition is -6.05% (inactive).
Still for that read-out and setting: the same measure for `O=C(CCCN1CC=C(n2c(=O)[nH]c3ccccc32)CC1)c1ccc(F)cc1`: -14.9% (inactive).
The same measure, in the same setting: the result for `COc1cc(N)c(Cl)cc1C(=O)NC1CCN(Cc2ccccc2)CC1` reads -14.7% (inactive); that for `CCCN(CCC)S(=O)(=O)c1ccc(C(=O)O)cc1`, 1.18% (inactive) and -1.81% (inactive); that for `NS(=O)(=O)c1cc(C(=O)O)cc(N2CCCC2)c1Oc1ccccc1`, -7.88% (inactive).
For `CCCc1ncc(C[n+]2ccccc2C)c(N)n1`, the activity change, negative = inhibition was -11.4% (inactive).
Take `Nc1ccc(C(=O)NCC(=O)O)cc1`: the activity change, negative = inhibition is 3.72% (inactive).
The same measure, in the same setting: the result for `COc1cc(C)nc(-n2nc(C)cc2OC)n1` reads -6.98% (inactive); that for `CCOc1ccc(NC(C)=O)cc1`, 3.42% (inactive); that for `COc1ccc(C(=O)c2ccccc2)c(O)c1`, -6.2% (inactive).
Same read-out and setting: the result for `COc1cc(C(=O)NCc2ccc(OCCN(C)C)cc2)cc(OC)c1OC` reads -15.8% (inactive); that for `O=C(O)CCc1nc2ccccc2[nH]1`, 5.96% [at 7.69 µM] (inactive); that for `O=C1C(CCS(=O)c2ccccc2)C(=O)N(c2ccccc2)N1c1ccccc1` (configuration not stated), -0.885% (inactive) and -5.88% (inactive).
Still for that read-out and setting: the same measure for `NS(=O)(=O)Cc1noc2ccccc12`: -5.42% [at 38 µM] (inactive).
As to `O=C1C(O)=C(O)C(=O)C(O)=C1O`, the activity change, negative = inhibition was -6.65% (inactive).
On the same count and under the same terms, the result for `CCN(CC)CCNc1ccc(CO)c2sc3ccccc3c(=O)c12` reads -29.8% (inactive); that for `Cc1c(-c2ccccc2)oc2c(C(=O)OCCN3CCCCC3)cccc2c1=O`, -3.52% (inactive).
Same read-out and setting: the same measure for `CC(=O)O[C@]1(C(C)=O)CC[C@H]2[C@@H]3C=C(C)C4=CC(=O)CC[C@]4(C)[C@H]3CC[C@@]21C`: -25.3% (inactive); for `Cc1cc(-c2ccccc2)nnc1NCCN1CCOCC1`: -10.7% (inactive) and -25.7% (inactive); for `CC(C)(C)NC[C@H](O)COc1cccc2c1CCCC2=O`: -6.3% (inactive) and -2.31% (inactive).
The same measure, in the same setting: the same measure for `N=C(N)N1CCc2ccccc2C1`: -7.74% (inactive); for `CCOC(=O)c1ccc(N)cc1`: -2.56% (inactive).
`NC(N)=NCc1cccc(I)c1`: the activity change, negative = inhibition is -11.1% [at 38 µM] (inactive).
